Source: the supplement of paper PMC10646978
± gives the standard deviation.

test system: RAW-Dual (murine macrophage reporter line); test: IRF reporter (Lucia luciferase) activity fold change vs agonist alone; higher = enhanced IRF activity; settings: modulator concentration 10 µM; agonist: LPS 0.1 ug/mL
How it was run: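 Overnight stimulation with a PRR agonist followed pre-incubation for 1 hour at 37 °C with compound at 10 μM final. This was done in RAW-Dual murine macrophage reporter cells seeded at 50 000 per well in 384-well plates. NF-κB (SEAP, QUANTI-Blue absorbance at 620 nm) and IRF (Lucia luciferase, QUANTI-Luc luminescence) were read from the supernatant. Each reporter's fold change relative to the mean agonist-only control on the same plate was averaged over replicate plates.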

Structure (SMILES)	IRF reporter
COCCCNC(=O)C1CCCN(c2ccc(Sc3ccc(Br)cc3)nn2)C1 (configuration not stated)	0.966 ± 0.076
O=C(c1ccc(F)cc1)N(C1CCCCC1)C1CCCCC1	1.28 ± 0.14
CCCc1nc2c(C)cc(-c3nc4ccccc4n3C)cc2n1Cc1ccc(-c2ccccc2C(=O)O)cc1	1.49 ± 0.28
Cc1ccc(NC(=O)C(C#N)=Cc2ccc(-c3cccc([N+](=O)[O-])c3)o2)cc1	1.46 ± 0.1
COc1ccc(N(CC(=O)Nc2ccccc2C(F)(F)F)S(C)(=O)=O)cc1	1.03 ± 0.14
COc1ccccc1S(=O)(=O)N1CC(Oc2nc3c(C(F)(F)F)cccc3s2)C1	1.43 ± 0.23
COC(=O)C1=C(C)NC(C)=C(C(=O)OCC(C)C)C1c1ccccc1[N+](=O)[O-] (configuration not stated)	0.783 ± 0.066
Fc1ccc(Nc2nc(NN=Cc3ccccc3F)nc(N3CCCCC3)n2)cc1	1.26 ± 0.18
COc1ccc(S(=O)(=O)Nc2ccc(Oc3ccccc3)cc2)cc1	1.17 ± 0.13
Br.CN(C)CCCC1(c2ccc(F)cc2)OCc2cc(C#N)ccc21 (configuration not stated)	1.37 ± 0.4
COc1cccc(N2C(=O)CN(Cc3ccccc3)C3CS(=O)(=O)CC32)c1 (configuration not stated)	0.237 ± 0.05
O=C(O)CC(C(=O)O)N1C(=O)C(=C2C(=O)Nc3ccc(Br)cc32)SC1=S (configuration not stated)	1.24 ± 0.15
c1ccc(CNc2nc(N3CCOCC3)nc(N3CCOCC3)n2)cc1	1.09 ± 0.12
Cc1nnc(NC(=O)c2cccc([N+](=O)[O-])c2)s1	1.06 ± 0.049
COc1ccc(N(CC(=O)N2CCc3ccccc3C2)S(C)(=O)=O)c(OC)c1	1.49 ± 0.28
O=C(Nc1cccnc1)c1ccc(OC2CCOCC2)nc1	1.05 ± 0.13
CC[C@H](C)C(=O)O[C@H]1C[C@@H](C)C=C2C=C[C@H](C)[C@H](CC[C@@H]3C[C@@H](O)CC(=O)O3)[C@H]21	0.795 ± 0.055
